Screen size: about 330,000 compounds; about 5,800 (1.8%) were called active. The sample holds actives, similar compounds and a random draw of the others, so the mix is not that of the screen. Values without a mark were called inactive.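 Rule for the calls: active = inhibition above about 50% at the single tested dose (limit read from the data); inactive = the rest.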
What follows are compounds tested against Sentrin-specific protease 6 (Homo sapiens) (UniProt Q9GZR1) (assay: SENP6 protease inhibitors, primary screen, biochemical, luminescence, uHTS (AID 2599;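 note: plate controls were DMSO wells with enzyme for no effect and DMSO wells lacking enzyme for full effect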)). Settings: Recombinant SENP6 catalytic domain, aminoluciferin luminescence; at 10 µM; active compounds read high.
Sequence of Sentrin-specific protease 6 (Homo sapiens) (Q9GZR1 628-1112 limits assumed): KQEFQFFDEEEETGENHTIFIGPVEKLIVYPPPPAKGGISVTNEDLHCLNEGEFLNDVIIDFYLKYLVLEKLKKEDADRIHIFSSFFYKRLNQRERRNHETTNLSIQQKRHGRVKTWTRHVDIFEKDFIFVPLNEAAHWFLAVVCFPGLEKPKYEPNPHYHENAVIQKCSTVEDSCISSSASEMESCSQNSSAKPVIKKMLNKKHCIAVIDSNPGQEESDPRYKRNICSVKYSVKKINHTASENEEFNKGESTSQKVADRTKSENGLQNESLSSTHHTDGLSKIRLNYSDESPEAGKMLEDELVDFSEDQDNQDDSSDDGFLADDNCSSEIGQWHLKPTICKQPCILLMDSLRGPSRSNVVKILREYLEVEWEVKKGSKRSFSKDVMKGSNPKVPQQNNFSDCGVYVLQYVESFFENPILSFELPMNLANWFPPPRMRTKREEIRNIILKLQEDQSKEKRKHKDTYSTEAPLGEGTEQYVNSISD

Row | Structure (SMILES) | inhibition
1 | O=C1CC(c2ccccc2)=NN1c1ccc([N+](=O)[O-])cc1 | 75.3% (active)
2 | C#CCOCCOCCOCCNc1nc(N2CCN(C(=O)C([C@@H](C)CC)n3cc(C(N)COC(=O)C(F)(F)F)nn3)CC2)nc(N2CCN(C(=O)[C@H](CCCCN)n3cc(C(N)CC(C)C)nn3)CC2)n1 (some centres not stated) | -9.82%
3 | Cc1csc(SCC(=O)Nc2sccc2C#N)n1 | 88.2% (active)
4 | CN1C(=O)c2cccc3c(N)ccc(c23)C1=O | -16.2%
5 | COc1c(C=O)c(CCN(C)C(=O)c2ccc(F)cc2)cc2c1OCO2 | -13.8%
6 | COc1ccc([N+](=O)[O-])cc1-c1nc2ccccc2nc1-c1ccccc1 | -3.14%
7 | CCN(CC)S(=O)(=O)c1ccc(N2CC(C(=O)NCc3cccnc3)CC2=O)cc1 (configuration not stated) | -2.04%
8 | CC(C)C(NS(=O)(=O)c1cccs1)C(=O)Nc1nc(C(C)(C)C)cs1 (configuration not stated) | -11.7%
9 | O=C(CCNC(=O)c1ccc(Cl)cc1)NC1CCCc2ccccc21 (configuration not stated) | 2%
10 | O=c1ccc2cc(S(=O)(=O)Nc3ccccc3F)ccc2o1 | 16.4%
11 | Cc1c(C(N)=O)sc2ncn(CCOc3ccccc3)c(=O)c12 | -16.1%
12 | Oc1ccc(CNc2ccccc2O)cc1 | 17.3%
13 | Cc1coc2cc3oc(=O)c(CCC(=O)O)c(C)c3cc12 | 1.41%
14 | O=C(NCc1ccncc1)C1CCN(C(=O)c2cccc(Cl)c2)CC1 | -3.02%
15 | COC(=O)Cc1ccc(N(Cc2ccccc2F)S(=O)(=O)c2ccc(Br)cc2)cc1 | -6.45%
16 | N#Cc1cccc(CSc2nnc(CCCO)n2-c2ccccc2)c1 | -0.983%
17 | CN(C)C(=O)c1ccc(NC(=O)COC(=O)c2cc3c(s2)CCCCC3)cc1 | -9.42%
18 | Cc1nn(C)c(C)c1NS(=O)(=O)c1ccc(OC(F)(F)F)cc1 | 5.85%
19 | CC(C)NC(=S)Nc1cccc2cnccc12 | 5.39%
20 | OCCNc1nc(Nc2ccc(Cl)c(Cl)c2)nc2ccccc12 | 13.5%
21 | CCCCOc1ccc(-c2ncc(C(=O)OCC)c(N)n2)cc1 | -8.7%

Row | Structure (SMILES) | inhibition
22 | O=C(O)c1ccccc1C(=O)Nc1nc(-c2ccccc2)cs1 | -12.1%
23 | Oc1ccc(C2Nc3cccc4cccc(c34)N2)cc1 | 15.2%
24 | CCn1c(=O)cc(SCC(=O)NCCC2=CCCCC2)c2ccccc21 | -1.94%
25 | Cc1nonc1C(=O)N/N=C/c1ccc(O)cc1 | 98.9% (active)
26 | COc1ccc2nc(Nc3nc4cc5c(cc4s3)OCCO5)sc2c1 | 70.8% (active)
27 | C/C(=N\NC(=S)Nc1ccc(C)cc1)c1cc2ccccc2o1 | -7.73%
28 | O=C(Nc1ccc(N2CCOCC2)cc1)c1ccc2c(c1)OCO2 | 25.4%
29 | CC(=NCc1ccco1)c1c(C(F)(F)F)[nH]n(-c2nc3ccccc3s2)c1=O | 97.8% (active)
30 | COc1ccc(CNC(=O)COc2ccccc2C(=O)c2cnn(-c3ccccc3)c2)cc1OC | 82.5% (active)
31 | Cc1ccccc1C(=O)N1CCN(c2ccc(NC(=O)c3cccs3)cc2)CC1 | -5.79%
32 | COC(=O)[C@]1(Cc2ccccc2)N[C@H](CN(C)S(=O)(=O)c2ccc(OC(F)(F)F)cc2)[C@@H]2C(=O)N(C)C(=O)[C@@H]21 | 17%
33 | O=c1ccnc(Nc2ccc(Cl)cc2)[nH]1 | -2.45%
34 | CCOc1cc(CNCc2ccccn2)ccc1OCC(=O)NC(C)(C)C | 4.74%
35 | O=C(COC(=O)c1ccccn1)NNC(=O)c1ccc(Br)cc1 | 6.84%
36 | COc1cccc(N2CC(C(=O)NCc3n[nH]c(=O)c4ccccc34)CC2=O)c1 (configuration not stated) | -13.6%
37 | COc1ccc(/C=C/c2noc(-c3ccccc3OC(C)=O)n2)cc1 | 89.4% (active)
38 | O=C(Nc1ccccc1C(F)(F)F)c1cc(-c2ccc(O)cc2)on1 | 1.85%
39 | CCOc1ccc(N2C(=O)CSC2=NC#N)cc1 | -18.7%
40 | COc1ccccc1N1CCN(S(=O)(=O)CCNC(=O)c2ccc(OC(C)C)cc2)CC1 | -8.31%
41 | O=C(/C=C/c1ccc([N+](=O)[O-])o1)NNC(=O)c1ccc(F)cc1 | -1.45%
42 | O=C(OC1CCOC1=O)c1ccc(-c2nc3ccccc3s2)s1 (configuration not stated) | 97.8% (active)

Row | Structure (SMILES) | inhibition
43 | CC(=O)Nc1ccc(S(=O)(=O)Nc2nc3n(n2)C(c2ccccc2)CC(=O)N3)cc1 (configuration not stated) | -18.6%
44 | CCN(C(=O)CSc1cccc[n+]1[O-])c1ccccc1 | -15.1%
45 | C=CCn1c(Cn2nnc3ccccc32)nnc1SCC(=O)N/N=C/c1cc(Br)cc(OC)c1O | 20.6%
46 | Cc1nnc2n1N=C(c1ccccc1)CS2 | 0.225%
47 | CC(=O)c1ccc(NC(=O)c2ccc3c(Cl)c4c(nc3c2)CCCC4)cc1 | -20.3%
48 | Cc1ccc(NC(=O)c2cc(-c3ccccc3O)n[nH]2)cc1C | -12.4%
49 | Cc1ccc(-c2cn3cc(C)ccc3n2)cc1 | 65.4% (active)
50 | Cc1cccc(C2=N/C(=C/c3cccs3)C(=O)O2)c1 | 9.27%
51 | Cc1ccc(C(=O)N/N=C/c2cccc3ccccc23)cn1 | -7.6%
52 | O=C(NCCC1=CCCCC1)C1CCN(Cc2cnn(-c3ccccc3)c2-n2cccc2)CC1 | 12.3%
53 | COc1ccc(C(=O)C2CCCN(C(=O)c3cc(C)on3)C2)cc1F (configuration not stated) | 4.97%
54 | COC(=O)c1ccc(S(=O)(=O)N2CCc3ccccc3C2)cc1 | -14.9%
55 | COc1ccc(C(=O)Nc2ccc(C3(C#N)CCCC3)cc2)cc1OC | 96.3% (active)
56 | Cc1ccc(OC(=O)c2cc3ccccc3o2)cc1 | 72.6% (active)
57 | N#Cc1ccc(OCc2nnc(-c3ccc([N+](=O)[O-])cc3)o2)cc1 | -4.94%
58 | O=C(COC(=O)Cn1[nH]c(=O)c2ccccc2c1=O)Nc1ncc(Cl)cc1Cl | -4.87%
59 | Cc1ccccc1NC(=O)CSc1ccc2nnc(-c3ccccn3)n2n1 | -3.48%
60 | CCc1ccc(C(=O)OCC(=O)NCC(F)(F)F)cc1 | -1.8%
61 | O=C(O)c1ccc(/C=N/Nc2nc(N3CCCCC3)nc(N3CCCCC3)n2)cc1 | -7.28%
62 | Cc1nn(C)c(C)c1S(=O)(=O)N1CCC(CO)(Cc2ccc(Cl)cc2)CC1 | -8.17%

Reference: PubChem BioAssay AID2599 (Sanford-Burnham Center for Chemical Genomics, 2010)
